Assay results from PubChem BioAssay AID1942 (Johns Hopkins Ion Channel Center, 2009).
The whole screen tested about 2,400 compounds, of which about 580 (24%) were called active. These entries were drawn from the full list. Unmarked numbers belong to inactive results.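 How the source made its calls: active means activity change at or above the mean plus 3 SD of buffer wells without dofetilide, per plate; inactive means the rest.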

What follows are compounds tested against Potassium voltage-gated channel subfamily KQT member 2 (Rattus norvegicus) (UniProt O88943) (assay: KCNQ2 potentiation in CHO cells – cell-based, FluxOR thallium flux, counter-screen for hERG block protector project, confirmation (AID 1942;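 further: normalized value minus buffer-control mean plus three SD of buffer wells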)). Details: FluxOR thallium flux fluorescence, at 10 µM, stronger effect = higher value.
Sequence of Potassium voltage-gated channel subfamily KQT member 2 (Rattus norvegicus) (O88943 whole entry, looked up): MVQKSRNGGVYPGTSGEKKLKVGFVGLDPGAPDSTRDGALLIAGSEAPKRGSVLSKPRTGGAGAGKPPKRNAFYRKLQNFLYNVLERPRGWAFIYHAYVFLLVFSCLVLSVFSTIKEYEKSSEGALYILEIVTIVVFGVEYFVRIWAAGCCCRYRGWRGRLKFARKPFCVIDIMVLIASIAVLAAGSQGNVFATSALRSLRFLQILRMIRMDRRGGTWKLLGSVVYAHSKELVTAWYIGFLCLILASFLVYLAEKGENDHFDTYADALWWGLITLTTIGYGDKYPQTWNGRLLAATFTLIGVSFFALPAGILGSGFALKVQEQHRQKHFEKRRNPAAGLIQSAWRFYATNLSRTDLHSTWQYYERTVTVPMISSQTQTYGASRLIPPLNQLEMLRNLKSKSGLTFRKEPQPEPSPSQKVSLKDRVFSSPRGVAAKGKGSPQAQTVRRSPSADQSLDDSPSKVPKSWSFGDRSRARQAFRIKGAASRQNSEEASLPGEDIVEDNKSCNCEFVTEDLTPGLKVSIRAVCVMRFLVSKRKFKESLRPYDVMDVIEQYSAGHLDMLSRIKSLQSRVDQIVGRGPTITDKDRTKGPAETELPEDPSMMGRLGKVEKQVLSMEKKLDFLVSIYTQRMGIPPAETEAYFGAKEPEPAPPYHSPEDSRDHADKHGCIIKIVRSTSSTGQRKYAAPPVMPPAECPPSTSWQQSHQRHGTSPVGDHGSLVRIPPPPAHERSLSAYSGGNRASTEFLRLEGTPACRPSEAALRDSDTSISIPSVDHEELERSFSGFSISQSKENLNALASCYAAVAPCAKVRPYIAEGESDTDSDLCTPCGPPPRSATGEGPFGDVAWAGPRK

In order of rising activity change, less the hit threshold:
1. Cc1ccc(OC(=O)c2sc3ncn(C)c(=O)c3c2C)cc1  -29.2%
2. O=C1OC(/C=C/c2ccccc2)=NC/1=C/c1ccco1  -29%
3. C=Cc1ccc(Cn2c(=O)n(CCCOC)c(=O)c3sccc32)cc1  -28.9%
4. Cc1ccc(/C=N/NC(=O)c2cc(-c3ccncc3)nc3ccccc23)o1  -26.9%
5. COC(=O)c1ccc(NC(=O)COC(=O)C2CC(=O)N(Cc3ccccc3)C2)cc1 (stereo not drawn)  -26.7%
6. O=C(O)CCCN1C(=O)C2C3c4ccccc4C(c4ccccc43)[C@@H]2C1=O (stereo partly drawn)  -24.6%
7. CCOC(=O)CSc1nnc(NC(=O)c2ccc3c(c2)OCO3)s1  -23.9%
8. Cn1c(=O)c2c(nc(Cl)n2CC(=O)N2CCCCC2)n(C)c1=O  -22.7%
9. COCCCNC(=O)CC(NS(=O)(=O)c1ccc(F)cc1)c1ccc(OC)cc1 (stereo not drawn)  -22.5%
10. CCc1nnc(NC(=O)c2cccc(C(=O)Nc3nnc(CC)s3)n2)s1  -22.2%
11. Cc1cccc(NC(=O)COc2coc(CN3CCN(c4ccccc4)CC3)cc2=O)c1  -22.1%
12. CC(C)[C@H](NC(=O)c1ccco1)C(=O)OCC(=O)Nc1cccc(F)c1  -22%
13. COCCNC(=O)C1CCN(S(=O)(=O)N2CCC3(CC2)OCCO3)CC1  -21.8%
14. O=S(=O)(Nc1ccc(Cc2ccncc2)cc1)c1ccc(Cl)c(Cl)c1  -20.9%
15. COc1cc2c(cc1OC)CN(C(=O)c1sccc1C)CC2  -20.7%
16. Cc1ccccc1C(=O)NNC(=O)c1cccc([N+](=O)[O-])c1  -19.8%
17. Cc1cc(C)cc(-n2c(C)cc(/C=N/NC(=O)CN(c3c(C)cccc3C)S(C)(=O)=O)c2C)c1  -19.4%
18. COc1ccc(N(C(=O)c2ccco2)S(=O)(=O)c2cccs2)cc1  -19.4%
19. COc1ccc(NC(=O)c2ccccc2SC)cc1OC  -19.4%
20. CCCCc1c(C)[nH]c(C(=O)OCC)c1C  -19.3%
21. O=C(COc1ccccc1)NC(=S)Nc1ccc2c(c1)Cc1ccccc1-2  -19.3%
22. S=C(NCCc1ccccc1)N/N=C/c1c(Cl)cccc1Cl  -18.4%
23. CCN1CCN(CC(=O)c2ccc(OC)cc2)CC1  -18.4%
24. Cc1ccc(S(=O)(=O)Nc2c(C)[nH]c(=O)[nH]c2=O)cc1C  -17.9%
25. CN1CCN(S(=O)(=O)c2cccc(S(=O)(=O)c3ccc(Cl)cc3)c2)CC1  -17.8%
26. CC(Oc1ccccc1F)C(=O)NC1CCS(=O)(=O)C1 (stereo not drawn)  -17.8%
27. COc1cc(/C=C2/C(=O)NN(c3ccccc3)C2=O)cc(Br)c1O  -17.5%
28. CCOc1ccc(C(=O)N/N=C/c2cc([N+](=O)[O-])cs2)cc1  -17.4%
29. O=c1[nH]c(=S)[nH]c2c1C(c1ccc(Br)cc1)c1c([nH]c(=S)[nH]c1=O)O2  -17.1%
30. O=C(COC(=O)C1CCC(=O)N1)Nc1cc(Cl)ccc1Cl (stereo not drawn)  -16.9%
31. CC1CCCC(C(=O)OCc2ccccc2)N1 (stereo not drawn)  -16.7%
32. COc1ccc(NC(=O)c2cc(S(=O)(=O)N3CCOCC3)ccc2N2CCOCC2)cc1  -16.6%
33. CC1(C)CC(=O)c2c(nn(-c3ccccc3)c2-c2ccncc2)C1  -16.4%
34. N=c1sccn1CC(=O)Nc1ccccc1Cc1ccccc1  -16.3%
35. Cc1c(C(=O)NNC(=O)c2ccncc2)oc2ccc(Br)cc12  -16.1%
36. O=C(O)c1cc(/C=N\O)ccc1OCc1ccccc1  -16.1%
37. O=C(N/N=C/c1ccsc1)C1CC1  -15.9%
38. CCOC(=O)c1cccc(C(=O)Nc2nc3ccc(OC)cc3s2)n1  -15.8%
39. CCCNc1c(NS(=O)(=O)c2cccc(C#N)c2)c(=O)oc2ccccc12  -15.8%
40. Cc1cc(SCC(=O)c2cccc([N+](=O)[O-])c2)nc(=O)[nH]1  -15.5%
41. Cc1ccc(CNC(=O)C2=CCN(S(=O)(=O)c3ccc(C)cc3)CC2)cc1  -15.1%
42. CC(C)CCNC(=O)CCc1nnc(Cc2c[nH]c3ccccc23)o1  -15.1%
43. COc1ccc(C(=O)CNc2ccccc2C#N)cc1  -15%
44. CCOC(=O)c1c(C)oc2cc(Br)c(OC)cc12  -14.7%
45. N#Cc1cc(-c2ccccc2)nnc1Oc1ccccc1  -14.7%
46. CC(=O)N1CCc2cc(S(=O)(=O)N3c4ccccc4CC3C)ccc21 (stereo not drawn)  -13.9%
47. Cn1cc([N+](=O)[O-])c(C(=O)NCc2cc3cc(Cl)ccc3[nH]2)n1  -13.6%
48. COc1ccccc1C(=O)Nc1ccnn1C1CCN(C(=O)c2ccoc2C)CC1  -12.1%
49. CCOC(=O)c1c(NC(=O)/C=C/c2ccco2)sc(C)c1C  -12%
50. CCOC(=O)c1[nH]cnc1C(=O)Nc1ccc([N+](=O)[O-])cc1  -11.7%
51. COCCCn1c(=S)[nH]c2c(sc3ccccc32)c1=O  -11.4%
52. CCN(CC)CCOC(=O)C(c1ccccc1)c1ccccc1  -11.4%
53. O=C(/C=C/c1ccccc1)Nc1ccc(C(=O)N2CCCCC2)cc1  -11.4%
54. Cc1nc(NC(=O)c2ccco2)sc1C(=O)O  -11.4%
55. COc1ccc(C(=O)CC(=O)C(=O)Nc2ccc(C)c(C)c2)cc1  -11.4%
56. Cc1ccc(CNC(=O)CN(C(=O)C2(C)CC(=O)N=C3C=CC=CN32)c2ccccc2F)cc1 (stereo not drawn)  -10.9%
57. CCOC(=O)c1sc(NC(=S)NC(=O)c2ccc(OC)cc2)nc1C  -10.9%
58. Cc1nn(Cc2ccccc2)c2c1C(c1cccnc1)C(C#N)=C(N)O2 (stereo not drawn)  -10.8%
59. CCOCCCn1c(=S)[nH]c2cc(C(=O)NCCOC)ccc2c1=O  -10.4%
60. COc1ccc(C(=O)CC(=O)C(=O)Nc2ccccc2OC)cc1  -10.2%
61. O=C1C=C(NCCN2CCOCC2)C(=O)c2cnccc21  -10.1%
62. C=CCn1c(-c2cc(-c3ccc(C)cc3)nc3ccccc23)n[nH]c1=S  -9.8%
63. COc1cc(OC)cc(C(=O)O/N=C(\N)c2cccc(C)c2)c1  -9.7%
64. O=S(=O)(Nc1cccc(-n2cnnn2)c1)c1ccc(Cl)nc1  -9%
65. COc1ccc(C(=O)CC(=O)C(=O)Nc2ccc(C)c(Cl)c2)cc1  -9%
66. CCOc1ccccc1NC(=O)C(=O)CC(=O)c1cccc(OC)c1  -8.6%
67. CCOc1c(OC)ccc2c3c(c(=O)oc12)CCCC3  -8.2%
68. N#Cc1ccccc1OCCN1C(=O)c2ccccc2C1=O  -7.5%
69. CN(C)S(=O)(=O)c1cc(NC2CC(=O)N(c3ccc(F)cc3)C2=O)ccc1Cl (stereo not drawn)  -7.3%
70. COc1ccccc1C(=O)Nc1ccc(C(=O)N2CCCC2)cc1  -7.2%
71. CCN(Cc1ccc(OC)c(F)c1)C(=O)C1CCCO1 (stereo not drawn)  -7.1%
72. CCOc1ccccc1NC(=O)C(=O)CC(=O)c1ccc(OC)cc1  -5.2%
73. CCCn1c(CC)nc([N+](=O)[O-])c1S(=O)(=O)c1ccccc1  -4.3%
74. Nc1ccc2c(c1)C(=O)C(=O)c1ccccc1-2  -3.9%
75. CCOC(=O)c1sc(NC(=S)NC(=O)c2ccccc2)nc1C  -3.4%
76. COc1ccc(C(=O)CC(=O)C(=O)Nc2ccc(Cl)cc2)cc1  -2.1%

COCCn1c(=S)[nH]c2sc3c(c2c1=O)CCC(C)C3 (stereo not drawn) was tested, and the activity change, less the hit threshold was 51.5% (active).
COCCCn1c(=S)[nH]c2sc3c(c2c1=O)CCCC3 was tested, and the activity change, less the hit threshold was 40.5% (active).
For COCCn1c(=S)[nH]c2sc3c(c2c1=O)CCCC3, the activity change, less the hit threshold was 31.9% (active).
For Cc1ccc(NC(=O)c2cc(NC(=O)/C=C\C(=O)O)ccc2N2CCCCC2)cc1, the activity change, less the hit threshold was 3.1% (active).
In the case of CC(=O)N1c2ccc(N=Cc3cc(Br)cc(Br)c3O)cc2CC1C (stereo not drawn), the activity change, less the hit threshold is reported as 0.4% (active).
In the case of Cc1cc(Br)c(NC(=O)COC(=O)C2CC2C)c(Br)c1 (stereo not drawn), the activity change, less the hit threshold is reported as 4.5% (active).
With CCOC(=O)c1sc2ncnc(NCC(c3cccs3)N(C)C)c2c1C (stereo not drawn) the activity change, less the hit threshold was 39.2% (active).
CCOC(=O)c1sc2ncnc(NCc3ccco3)c2c1C was tested, and the activity change, less the hit threshold was 51.8% (active).
With CCOC(=O)c1sc(NC(=S)NC(=O)c2cccc(OC)c2)nc1C the activity change, less the hit threshold was 4.7% (active).
In the case of CCOC(=O)c1sc(NC(=S)NC(=O)c2ccco2)nc1C, the activity change, less the hit threshold is reported as 4.8% (active).
For CCOC(=O)/C(C)=N/NC(=O)c1cccc([N+](=O)[O-])c1, the activity change, less the hit threshold was 5.2% (active).
With CCOC(=O)/C(C)=N/NC(=O)c1ccc([N+](=O)[O-])cc1 the activity change, less the hit threshold was 16.8% (active).
In the case of COc1ccc(C(=O)CC(=O)C(=O)Nc2ccc(C)cc2Cl)cc1, the activity change, less the hit threshold is reported as 10.2% (active).
With COc1ccc(C(=O)CC(=O)C(=O)Nc2ccccc2C(F)(F)F)cc1 the activity change, less the hit threshold was 7.4% (active).
For COc1ccc(C(=O)CC(=O)C(=O)Nc2ccccc2)cc1, the activity change, less the hit threshold was 3.1% (active).
For COc1cccc(C(=O)CC(=O)C(=O)Nc2ccc(C)cc2Cl)c1, the activity change, less the hit threshold was 10.8% (active).
For COc1ccc(C(=O)CC(=O)C(=O)Nc2ccccc2Cl)cc1, the activity change, less the hit threshold was 44.4% (active).
With Cc1ccc(-c2cc(-c3n[nH]c(=S)o3)c3ccccc3n2)cc1 the activity change, less the hit threshold was 37.2% (active).
With COc1ccccc1C(=O)NNC(=O)C(=O)Nc1ccc(C)c(Cl)c1 the activity change, less the hit threshold was 126% (active).
With COc1ccccc1C(=O)NNC(=O)C(=O)NC(C)(C)C the activity change, less the hit threshold was 16.8% (active).
COc1ccccc1C(=O)NNC(=O)C(=O)Nc1ccc(C)cc1 was tested, and the activity change, less the hit threshold was 132% (active).
With Cc1ccc(NC(=O)C(=O)NNC(=O)c2ccccc2C)cc1Cl the activity change, less the hit threshold was 90.3% (active).
